# According to ChEMBL document CHEMBL4513216, “Probing the Open Global Health Chemical Diversity Library for Multistage-Active Starting Points for Next-Generation Antimalarials” (ACS Infect Dis, 2020):
# In all, about 69,000 compounds went through this assay and about 8,600 (12%) showed an effect of 50% or more. Only a selection was taken, and strong results are over-represented in it overall.
# System: Plasmodium berghei
# Assay: Screen against P. berghei liver stage (PbLuc), transformed with Luciferase, at 10uM
# Assay type: functional, HepG2
# Conditions: tested at 10 uM
row,SMILES,INHIBITION [%]
1,Cn1ncc(Cl)c1C(=O)NCCN1CCC(O)(c2ccc(F)cc2)CC1,6.3
2,Cc1csc(CN2CCC3(CC2)COC(COc2ccccn2)C3)n1 (centres undefined),47.5
3,O=C(CCn1cncn1)N1C[C@@H]2CC[C@H]1CN(Cc1ccncc1)C2,22.4
4,CN1CCC(Cc2cc(Nc3ncccn3)ncn2)CC1,62.6
5,COc1ccc(-c2nc(CN(C)Cc3nncn3C)c(C)o2)c(C)c1C,-29.1
6,Cc1noc(C)c1CN1CC[C@H]2OCC[C@@H](C(=O)N3CCCO3)[C@@H]2C1,34.1
7,CNc1ncc(CN(C)C(=O)c2cccc(Cn3cccn3)c2)cn1,18.5
8,COC(=O)CN(C(=O)c1cc(C)c(F)cc1F)c1cccc(C)n1,61.7
9,CN(Cc1cccc(F)c1)Cc1nc2c(cnn2C)c(=O)[nH]1,23.7
10,CC(C)N(C)CC(=O)NCCc1nc(C(F)(F)F)cs1,-48.9
11,Cc1ccc(N2CC[C@@H]3[C@@H]2CCN3Cc2ccsc2)nn1,51.2
12,CN(Cc1cnn(C)c1)CC1CCCN1c1cccnn1 (centres undefined),5.7
13,Cc1cnc(C)c(N2CC[C@H](N3CCOCC3)[C@H](CCCO)C2)n1,-12.4
14,COCCN1CCC(CNC(=O)C2(c3ccccc3)CCOCC2)C1 (centres undefined),5.9
15,Cc1cc(C)c(CNc2nc3ccccc3cc2CO)c(=O)[nH]1,55.8
16,COc1cc(F)cc2sc(NC(=O)COCC3CCCO3)nc12 (centres undefined),16.1
17,Cc1n[nH]c(C2CN(CC(=O)NCc3cccs3)CCO2)n1 (centres undefined),8.9
18,Cc1ccccc1N1CCCN(C(=O)CCc2cccnc2)CC1,59.2
19,Cn1cc(C[C@H]2[C@H](N3CCOCC3)CCN2C(=O)c2ccco2)cn1,17.1
20,CC(=O)N1CCN(C(=O)c2ccc3ccn(C)c3c2)CC1,63.3
21,O=S(=O)(c1cn[nH]c1)N1CCCC1c1cc[nH]n1 (centres undefined),-12.9
22,CCN1CCn2c(C)cnc2C12CCN(C(=O)C(C)C)CC2,-40.5
23,CSc1ccc(CN(CCO)Cc2nccn2C)cc1,43.9

row,SMILES,INHIBITION [%]
1,Cc1csc(Nc2nccnc2C2CCCN2CC(N)=O)n1 (centres undefined),-13.7
2,Cc1ncsc1CCN(C)C(=O)CN1CCCCCC1=O,30.8
3,CC(C)CCN1CCc2c(C(=O)N(C)Cc3ccccn3)nn(C)c2C1,48.2
4,COc1cccc(CC(=O)N2CC[C@@H]3CN(C)S(=O)(=O)[C@@H]3CC2)c1,-1.28
5,Cc1cc(-c2cc(N)c(=O)n(CC(=O)N3CCCC(C)C3)n2)c(C)o1 (centres undefined),22.35
6,CCN(C)C(=O)c1ccc(N(C)Cc2cc(-c3ccncc3)no2)nc1,5.17
7,Cc1ccc(-c2ccnc(NCC(O)c3ccc(O)cc3)n2)c(C)n1 (centres undefined),37.8
8,Cc1nc(C2CCCN2Cc2cc(Cl)c3c(c2)OCO3)no1 (centres undefined),44.3
9,O=C(Cn1ccnc1)N1C[C@@H]2CC[C@H](Oc3ccccc3)[C@@H]2C1,24.5
10,CC(C)c1nccn1-c1cccc(C2CCCN(S(=O)(=O)N(C)C)C2)n1 (centres undefined),50.1
11,O=C(c1cscn1)N1CCc2ncc(CN3CCCC3)n2CC1,23.1
12,N[C@@H]1CC[C@H](C(=O)NCc2ccc3nonc3c2)C1,0
13,CN(C)[C@@H]1CN(Cc2ccco2)C[C@@H]2CCCO[C@@H]21,-2.27
14,O=C(NCc1cn2c(n1)CN(CC1CCOCC1)CC2)C1CCC1,60.2
15,COc1cc(-c2cc(OC)c(OC)c(OC)c2)ncn1,-7.79
16,CNC(=O)c1cc2c(nc1N(C)C)CCN(S(=O)(=O)CC(C)C)CC2,-22.8
17,CCOCc1cnc2n1CCN(C(=O)C1=CCCC1)C2C (centres undefined),5.96
18,CCC1(CO)CCCN(C(=O)c2cc(COc3cccc(F)c3)[nH]n2)C1 (centres undefined),20.9
19,Cc1cc(C)n(C2=NC(NCCCO)c3c(sc4c3CCCC4)N2)n1 (centres undefined),79.7
20,CN(C)C(=O)[C@@H]1C[C@H]2OCC[C@H]2N(CCOc2ccc(Cl)cc2)C1,-23.4
21,CCn1ccnc1CN1CCN(CCc2ccccn2)CC1C (centres undefined),13.8
22,CC(Cn1cccn1)n1cnc2cccc(Cl)c2c1=O (centres undefined),36.6
23,Cc1nc2cc(C(=O)N3CCn4c(nnc4C4CC4)C3)ccc2s1,10.9

row,SMILES,INHIBITION [%]
1,Cc1cnc(N2C[C@H]3C[C@H](C(=O)N4CCN(C)CC4)N(C)[C@H]3C2)nc1,-18.2
2,CN(Cc1n[nH]c2c1CCCCC2)C(=O)c1cc(-c2cccn2C)n[nH]1,-89.3
3,CCOCC1CN(C2CCCC2)Cc2cnn(CC3CCOCC3)c21 (centres undefined),58.8
4,CNC(=O)[C@H]1C[C@H]2CN(C(=O)NCCc3ccccc3)C[C@@H]1O2,19.5
5,Cc1cc(S(=O)(=O)N2CCCc3ccc(F)cc32)sc1C(=O)O,26.8
6,O=C(NCCn1ccnc1-c1cc2n(n1)CCCNC2)c1ccncc1,32
7,CCCc1noc(CN2CCCC2c2noc(C3CC3)n2)n1 (centres undefined),40.9
8,Cn1cnc2c1C(COCc1ccccc1)N(Cc1cccnc1)CC2 (centres undefined),8.85
9,CN(C(=O)Nc1ccncc1)C1CCN(c2ccccc2)C1=O (centres undefined),41.3
10,CNS(=O)(=O)CC(=O)NCc1cc2c(s1)CCC(C)(C)C2,-19.3
11,CC(=O)c1ccc(-n2c(C)cn(CCS(C)(=O)=O)c2=O)cc1,55.6
12,Cc1ccc(N2CCCC(NCc3nnc(-c4ccco4)o3)C2)nn1 (centres undefined),11.94
13,CCN(C(=O)COc1nc(Cc2ccc(F)cc2)no1)C1CC1,-50.7
14,Cc1nc(CN(C)C)cc(N2CCCC(COc3ccc(F)cc3)C2)n1 (centres undefined),79.5
15,Cc1cc(C)c(CNC(=O)N2CCOC(c3ccccc3)C2)c(=O)[nH]1 (centres undefined),31.9
16,Cc1cc(C(=O)NC(C)c2nnn[nH]2)c2cccc(C)c2n1 (centres undefined),60
17,COc1ccc(OC)c(-c2nc(CN(C)Cc3nncn3C)c(C)o2)c1,57.8
18,CC(C)n1c(=O)c2ccccc2n(CCCN(C)C)c1=O,28.7
19,Nc1cc2c(nn1)CCN(C(=O)c1cccc3c1OCCO3)C2,44.2
20,CN(CCC#N)C(=O)C(C)(C)Oc1ccc(C(N)=O)cc1,25.3
21,O=c1[nH]c2ncccc2n1C1CCCC1,9
22,COCCCNC(=O)c1cc(-c2cnc(N(C)C)nc2)cn1CC1CC1,-22.1
23,OC1CCCN(Cc2ccc(F)c3cccnc23)C1 (centres undefined),54.4
